Measurements taken from the antibiotic and cytotoxicity screens of Wong et al. (2023).
Hit rate of the full screen: of about 39,000 compounds, about 3,300 (8.5%) were called active. The sample holds actives, similar compounds and a random draw of the others, so the mix is not that of the screen.

The compounds below were run on HepG2 (assay: cytotoxicity call (relative viability < 0.9)). Conditions: 10 µM.

Row | Structure (SMILES) | cytotoxicity call
1 | Cc1cc(C(=O)Nc2cccc3c2O[C@H](CN(C)Cc2ccc(C(=O)O)cc2)[C@H](C)CN([C@@H](C)CO)C3=O)n(C)n1 | inactive
2 | CN1C(=O)c2cc(NC(=O)Cc3cccs3)ccc2OC[C@H]2O[C@H](CC(=O)NCCCN3CCOCC3)CC[C@H]21 | inactive
3 | COc1ccc(CNC(=O)C[C@H]2CC[C@@H]3[C@H](COc4ccc(NC(=O)C(C)C)cc4C(=O)N3C)O2)cc1 | inactive
4 | C[C@@H]1CN([C@@H](C)CO)C(=O)Cc2cc(NC(=O)C3CCCCC3)ccc2O[C@@H]1CN(C)S(C)(=O)=O | inactive
5 | NCC(O)c1ccc(O)c(O)c1.O=C(O)C(O)C(O)C(=O)O (stereo not drawn) | active
6 | C[C@H]1[C@@H](O)[C@@H](C)\C=C/C=C\C=C/C=C\C=C/C=C\C=C/[C@@H](O[C@H]2O[C@H](C)[C@@H](O)[C@H](N)[C@@H]2O)C[C@H]2O[C@](O)(C[C@@H](O)C[C@@H](O)[C@@H](O)CC[C@@H](O)C[C@@H](O)CC(=O)O[C@H]1C)C[C@@H](O)[C@@H]2C(=O)O | inactive
7 | COCCNC(=O)C[C@@H]1CC[C@@H]2[C@@H](COc3ccc(NC(=O)Nc4cccc(F)c4)cc3C(=O)N2C)O1 | inactive
8 | C[C@@H]1CN([C@H](C)CO)S(=O)(=O)c2ccc(C#CCN(C)C)cc2O[C@H]1CN(C)S(C)(=O)=O | inactive
9 | COc1ccc(NC(=O)Nc2ccc3c(c2)C(=O)N([C@@H](C)CO)C[C@@H](C)[C@@H](CN(C)S(=O)(=O)c2ccc(C)cc2)OCCCC[C@@H](C)O3)cc1 | inactive
10 | C[C@@H]1CCCCO[C@@H](CN(C)Cc2ccc(C(F)(F)F)cc2)[C@H](C)CN([C@H](C)CO)C(=O)c2cc(NC(=O)NC3CCCCC3)ccc2O1 | active
11 | COc1c(OC)c2occc2c2oc(=O)ccc12 | inactive
12 | COc1nn(C)cc1-c1n[nH]c(=S)n1C | inactive
13 | CC(C)CCC[C@@H](C)[C@H]1CC[C@H]2[C@@H]3C[C@@H](O)[C@@]4(O)C[C@@H](O)CC[C@]4(C)[C@H]3CC[C@]12C [CHOLESTAN-3beta,5alpha,6beta-TRIOL ] | active
14 | COc1ccc(NC(=O)Nc2ccc3c(c2)C(=O)N([C@H](C)CO)C[C@H](C)[C@H](CN(C)Cc2ccccc2)OCCCC[C@@H](C)O3)cc1 | inactive
15 | C[C@@H]1CN([C@@H](C)CO)S(=O)(=O)c2ccc(-c3ccncc3)cc2O[C@@H]1CN(C)Cc1ccc(Oc2ccccc2)cc1 | inactive
16 | C[C@H](CO)N1C[C@H](C)[C@H](CN(C)C(=O)Nc2ccc(C(F)(F)F)cc2)OCCCC[C@H](C)Oc2ccc(NC(=O)Nc3ccc4c(c3)OCO4)cc2C1=O | inactive
17 | C[C@H]1CN([C@@H](C)CO)C(=O)Cc2cc(NC(=O)Nc3ccc(C(F)(F)F)cc3)ccc2O[C@@H]1CN(C)Cc1ccccc1 | inactive
18 | COc1ccc(-c2oc3cc(O[C@@H]4O[C@@H](C)[C@H](O)[C@@H](O)[C@H]4O)cc(O)c3c(=O)c2O[C@@H]2O[C@H](CO)[C@@H](O)[C@H](O)[C@H]2O)cc1 | inactive
19 | CC(C)=CCCC(C)(O)C1CC=C(C)CC1 (stereo not drawn) | active
20 | C[C@@H]1CN([C@H](C)CO)C(=O)Cc2cc(NC(=O)Nc3ccc(C(F)(F)F)cc3)ccc2O[C@H]1CN(C)Cc1ccc(C(=O)Nc2ccccc2N)cc1 | inactive
21 | Oc1c(Cl)cc(Cl)c(Cl)c1Cc1c(O)c(Cl)cc(Cl)c1Cl | active

Row | Structure (SMILES) | cytotoxicity call
22 | COC1C(O)CC(=O)OC(C)CC=CC=CC(O)C(C)CC(CC=O)C1OC1OC(C)C(OC2CC(C)(O)C(OC(=O)CC(C)C)C(C)O2)C(N(C)C)C1O (stereo not drawn) [KITASAMYCINS [A1 shown] ] | inactive
23 | C[C@@H]1CN([C@H](C)CO)C(=O)c2cc(NC(=O)C3CCCCC3)ccc2O[C@@H](C)CCCCO[C@@H]1CN(C)Cc1ccc(C(=O)O)cc1 | inactive
24 | CC(C)CCCC(C)C1CCC2C3CCC4CC(O)CCC4(C)C3CCC12C (stereo not drawn) [5alpha-CHOLESTANOL ] | inactive
25 | COc1ccc(NC(=O)Nc2ccc3c(c2)C(=O)N([C@H](C)CO)C[C@H](C)[C@H](CN(C)CC2CCCCC2)OCCCC[C@H](C)O3)cc1 | inactive
26 | C[C@@H]1CN([C@H](C)CO)C(=O)Cc2cc(NC(=O)Nc3cccc4ccccc34)ccc2O[C@H]1CN(C)Cc1ccccc1 | inactive
27 | C[C@@H]1CN([C@@H](C)CO)S(=O)(=O)c2ccc(-c3cccc(C#N)c3)cc2O[C@H]1CN(C)C(=O)c1ccncc1 | inactive
28 | CCC1OC(=O)C(C)C(OC2CC(C)(OC)C(O)C(C)O2)C(C)C(OC2OC(C)CC(N(C)C)C2O)C(C)(O)CC(C)CN(C)C(C)C(O)C1(C)O (stereo not drawn) | inactive
29 | C[C@@H]1CCCCO[C@H](CN(C)C(=O)c2ccccc2)[C@@H](C)CN([C@H](C)CO)C(=O)c2cc(NC(=O)Nc3ccccc3)ccc2O1 | inactive
30 | C[C@@H]1CCCCO[C@@H](CN(C)S(=O)(=O)c2ccc(Cl)cc2)[C@H](C)CN([C@H](C)CO)C(=O)c2cc(NS(=O)(=O)c3cccs3)ccc2O1 | active
31 | NC(=O)CC[C@@H](N)C(=O)O | inactive
32 | C[C@@H]1CCCCO[C@H](CN(C)C(=O)Nc2cccc3ccccc23)[C@@H](C)CN([C@H](C)CO)C(=O)c2cc(NC(=O)c3ccccc3)ccc2O1 | inactive
33 | C[C@@H]1CCCCO[C@@H](CN(C)S(=O)(=O)c2ccc(Cl)cc2)[C@H](C)CN([C@H](C)CO)C(=O)c2cc(NC(=O)CCC(F)(F)F)ccc2O1 | active
34 | Nc1ncccc1F | inactive
35 | O=C(C[C@H]1CC[C@H]2NC[C@@H](O)COC[C@@H]2O1)NCCN1CCCC1 | inactive
36 | COc1ccc(CN(C)C[C@@H]2OCCCC[C@@H](C)Oc3ccc(NC(=O)Nc4ccc(C(F)(F)F)cc4)cc3C(=O)N([C@@H](C)CO)C[C@H]2C)cc1 | active
37 | CC(C)NC(=O)Nc1ccc2c(c1)C(=O)N([C@@H](C)CO)C[C@H](C)[C@@H](CN(C)C(=O)Nc1ccc(F)cc1)OCCCC[C@H](C)O2 | inactive
38 | C[C@@H]1CN([C@H](C)CO)C(=O)c2cc(NC(=O)Nc3ccc(C(F)(F)F)cc3)ccc2O[C@H]1CN(C)Cc1ccc(Cl)c(Cl)c1 | active
39 | Cn1c(=O)[nH]c(=O)c2[nH]cnc21 | inactive
40 | C[C@H]1CN([C@@H](C)CO)C(=O)Cc2cc(NS(=O)(=O)c3ccccc3)ccc2O[C@H]1CN(C)Cc1ccc(Oc2ccccc2)cc1 | inactive
41 | C[C@H](CO)N1C[C@H](C)[C@@H](CN(C)C(=O)Nc2ccc3c(c2)OCO3)OCCCC[C@H](C)Oc2ccc(NC(=O)NC3CCCCC3)cc2C1=O | inactive
42 | O=[N+]([O-])c1cncn1CCN1CCOCC1 | inactive

Row | Structure (SMILES) | cytotoxicity call
43 | Cc1noc(C)c1S(=O)(=O)N(C)C[C@H]1Oc2ccc(NS(C)(=O)=O)cc2C(=O)N([C@H](C)CO)C[C@H]1C | inactive
44 | COc1cc(/C=C/C(=O)N2CCC=CC2=O)cc(OC)c1OCCOCCOCCOCCC(=O)OC(C)(C)C | active
45 | Cc1ccc(S(=O)(=O)Nc2ccc3c(c2)CC(=O)N([C@@H](C)CO)C[C@@H](C)[C@H](CN(C)Cc2ccc(-c4ccccc4)cc2)O3)cc1 | inactive
46 | COc1ccccc1CNC(=O)C[C@@H]1CC[C@H]2[C@@H](COC[C@H](O)CN2C(=O)Nc2ccc(Cl)cc2)O1 | inactive
47 | Cn1c(=O)cc(N2CCCC(N)C2)n(Cc2ccccc2C#N)c1=O.O=C(O)c1ccccc1 (stereo not drawn) | active
48 | COc1ccc(S(=O)(=O)N(C)C[C@@H]2Oc3ccc(NS(=O)(=O)c4ccccc4)cc3CC(=O)N([C@H](C)CO)C[C@@H]2C)cc1 | inactive
49 | C[C@@H]1CCCCO[C@@H](CN(C)C(=O)Nc2ccc(C(F)(F)F)cc2)[C@H](C)CN([C@@H](C)CO)C(=O)c2cc(NC(=O)NC3CCCCC3)ccc2O1 | inactive
50 | C[C@@H]1CN([C@H](C)CO)C(=O)c2cc(NC(=O)Nc3ccc4c(c3)OCO4)ccc2O[C@@H]1CN(C)Cc1ccc(-c2ccccc2)cc1 | active
51 | Cc1noc(C)c1S(=O)(=O)N(C)C[C@@H]1OCCCC[C@H](C)Oc2ccc(NS(=O)(=O)c3cn(C)cn3)cc2C(=O)N([C@H](C)CO)C[C@@H]1C | inactive
52 | COC(=O)CNC(=O)/C=C/c1ccc(OC)cc1 | inactive
53 | C[C@@H]1CCCCO[C@@H](CN(C)C(=O)CCC(F)(F)F)[C@@H](C)CN([C@H](C)CO)C(=O)c2cc(NC(=O)Cc3ccccc3)ccc2O1 | inactive
54 | COc1ccc(CN(C)C[C@H]2OCCCC[C@H](C)Oc3ccc(NS(=O)(=O)c4ccc(C)cc4)cc3C(=O)N([C@@H](C)CO)C[C@H]2C)cc1 | inactive
55 | C[C@H](CO)N1C[C@H](C)[C@H](CN(C)C(=O)Nc2ccc3c(c2)OCO3)Oc2ccc(NC(=O)Nc3ccc(C(F)(F)F)cc3)cc2CC1=O | inactive
56 | C=CCC[C@H](Cc1ccc(F)cc1)C(=O)O[C@H](CNC(=O)[C@@H](CC=C)CC(=O)N(CCO)Cc1ccccc1)c1ccccc1 | inactive
57 | COC[C@H]1CCCNC1 | inactive
58 | C[C@H]1CCCCO[C@@H](CN(C)Cc2ccc3c(c2)OCO3)[C@@H](C)CN([C@@H](C)CO)C(=O)c2cc(NS(=O)(=O)c3ccc(Cl)cc3)ccc2O1 | inactive
59 | COc1ccccc1C(=O)Nc1ccc2c(c1)C(=O)N(C)[C@H]1CC[C@@H](CC(=O)NCCc3ccncc3)O[C@@H]1CO2 | inactive
60 | O=C(C[C@@H]1C[C@@H]2c3cc(NS(=O)(=O)c4ccc(F)cc4)ccc3O[C@@H]2[C@H](CO)O1)NCCc1ccccc1 | inactive
61 | C[C@]12CC3CC(N)(C1)C[C@@](C)(C3)C2 | inactive
62 | C[C@@H]1CN([C@@H](C)CO)C(=O)c2cc(NS(=O)(=O)c3cccs3)ccc2O[C@@H](C)CCCCO[C@@H]1CN(C)CC1CCCCC1 | inactive
63 | C/C=C/c1ccc2c(c1)O[C@H](CN(C)C(=O)c1ccc3c(c1)OCO3)[C@H](C)CN([C@@H](C)CO)S2(=O)=O | inactive
